Screening results deposited in PubChem by National Center for Advancing Translational Sciences (NCATS).
Sm TGR block – blocks Schistosoma mansoni thioredoxin glutathione reductase. Q962Y6. purified TGR, DTNB reduction, TNB absorbance 405 nm. Potency, µM (top dose mostly 114 µM), without a hit: at the highest dose activity change, negative = inhibition, hits mostly inhibitors. 360,000 tested, 3% active; note: potency is the fitted concentration of half-maximal effect; nearly all actives have a fitted effect of over 60% in size
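TGR 20 nM + NADPH 100 uM (dispensed conc.), cpd preinc 15 min RT; start with NADPH (500 uM addition) then DTNB (15 mM addition). Kinetic TNB absorbance, 405 nm filter. Four-parameter Hill fit across titration.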
RE007 growth inh – less growth of the S. pombe RE007 Vpr strain | S. pombe RE007 Vpr strain, BacTiter-Glo ATP luminescence, 24 h | Potency, µM (titrated, usually from 92.2 µM), for inactives: at the highest dose activity change, negative = less growth, usual class: inhibitors | 360,000 tested, 0.21% active | AID 651644; active = well fitted falling curve with a large enough effect; inconclusive = small, poorly fitted or top-dose-only effect; inactive = no such curve, though single readings can be large or run the other way; note: potency is the fitted concentration of half-maximal effect; nearly all actives have a fitted effect of over 50% in size
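Fission yeast RE007 carrying one integrated HIV-1 vpr copy, seeded at OD 0.01 in PMG+AL medium with 23 nL pinned compound. Grown 24 h at 30 degrees; viability read by BacTiter-Glo luminescence after 5 min.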
TbPYK inhibitor – blocks Trypanosoma brucei pyruvate kinase. 410,000 tested, 0.12% active. Potency, µM (doses to about 76.8 µM), inactives show at the highest dose activity, negative = inhibition, usual class: inhibitors. TbPYK enzyme, Kinase-Glo Plus ATP luminescence, 45 min; note: potency is the fitted concentration of half-maximal effect; nearly all actives have a fitted effect of over 50% in size
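Screened from lowest to highest concentration, compounds were pinned into TbPYK/substrate mixtures, and ADP (130 uM final) was added. Plates sat at room temperature for 45 min prior to Kinase-Glo Plus detection by luminescence.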
FMDV antiviral – blocks foot and mouth disease virus | FMDV antiviral cell-based qHTS | 410,000 tested, 1.2% active | Potency, µM (series often up to 57.9 µM), inactives show top-dose activity change, negative = inhibition, usual class: inhibitors | AID 1159524; calls by dose curve; tested in HEK293T cells; note: read-out not given here; potency is the fitted concentration of half-maximal effect; nearly all actives have a fitted effect of over 45% in size
Giardia FBPA inh – Giardia lamblia aldolase inhibition; Potency, µM (doses to about 59.6 µM), for the others: at the top dose activity, negative = inhibition, most hits filed as inhibitors; 290,000 tested, 0.71% active; A8B2U2; purified Giardia FBPA; note: potency is the fitted concentration of half-maximal effect; nearly all actives have a fitted effect of over 55% in size
Target sequence (A8B2U2 whole entry, looked up): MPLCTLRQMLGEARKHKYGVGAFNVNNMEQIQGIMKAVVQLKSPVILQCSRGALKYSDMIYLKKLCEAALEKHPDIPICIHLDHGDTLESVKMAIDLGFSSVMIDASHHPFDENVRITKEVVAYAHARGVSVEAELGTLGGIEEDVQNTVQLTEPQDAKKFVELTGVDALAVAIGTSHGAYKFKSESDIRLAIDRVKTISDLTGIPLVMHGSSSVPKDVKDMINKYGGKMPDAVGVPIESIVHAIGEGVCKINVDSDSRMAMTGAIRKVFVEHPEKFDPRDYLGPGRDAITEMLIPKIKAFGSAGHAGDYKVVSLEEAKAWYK
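Giardia FBPA (40 nM reagent) was preincubated 10 min at RT with compound (up to 57.5 uM final), then substrate plus GAPDH/TPI/NAD/arsenate coupling system with diaphorase/resazurin was added; resorufin fluorescence (525/598 nm) was read after 20 min.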
HCMV antiviral – blocks human cytomegalovirus replication; activity change, negative = inhibition, % at 57.5 µM; HFF cells, HCMV-luciferase reporter, 72 h; hits give low values; AID 1259415; 410,000 tested, 4.5% active; in the data active = activity change below about -60%; inconclusive = no clear call, values can overlap the other calls; inactive = above about -39%
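Inhibition of viral replication was scored as loss of reporter luminescence in HFFs infected with HCMV-luciferase (MOI 1 PFU/cell) for 72 h; compounds tested at 2 doses, normalized to buffer and Salinomycin controls.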
Numbers without * were called inactive; u = inconclusive; x = no result shown; [ ] = remark or other dose. Hits are enriched below; roughly 7.7% of the tested compounds scored in any of these assays. Unless noted, calls come from the whole dose curve; as a rule, active = well fitted curve in the direction sought with a large enough effect; inconclusive = small, poorly fitted or top-dose-only effect, or another doubt; inactive = no such curve, though single readings can be large; an effect the other way counts as inactive or inconclusive. % is set by controls: 0 for no effect and ±100 for the full control effect.

SMILES | Sm TGR block | RE007 growth inh | TbPYK inhibitor | FMDV antiviral | Giardia FBPA inh | HCMV antiviral
CCCCCn1c(=O)c(C(=O)Nc2ccccc2S(N)(=O)=O)c(O)c2ccccc21 | 4% | 19% | -3% | -12% | -6% | -101*
Cc1ccc(OCCN2CCN(C(=O)CCC(=O)Nc3nnc(C(C)C)s3)CC2)cc1 | -6% | -18% | -16% | u | 8% | -84*
CCOc1ccc(CNC(=O)CCCn2nc(C)c3sc4ccccc4c3c2=O)cc1 | 0% | x | 0% | -5% | x | -22
COc1ccccc1/C=C/c1nc(S(=O)(=O)c2ccccc2)c(N(C)C)o1 | 10µM* | -1% | 70% | -14% | -3% | 2
CC(C)CC(=O)Nc1nnc(S(=O)(=O)N(C)Cc2ccco2)s1 | 8.9µM* | -6% | 0% | 14% | x | x
O=C(c1ccc2c(c1)N(Cc1ccccc1)C(=O)c1ccccc1S2(=O)=O)N1CCN(c2ccccn2)CC1 | 4% | x | 3% | 8% | x | -35
CCn1cc(C(=O)O)c(=O)c2cc(F)c(N3CCN(S(=O)(=O)c4ccc(NC(=O)OC)cc4)CC3)cc21 | 1% | x | -1% | -22% | -19% | -63*
CO[C@H]1C[C@@H]2CC[C@@H](C)[C@@](O)(O2)C(=O)C(=O)N2CCCC[C@H]2C(=O)O[C@H]([C@H](C)C[C@@H]2CC[C@@H](O)[C@H](OC)C2)CC(=O)[C@H](C)C=C(C)[C@@H](O)[C@@H](OC)C(=O)[C@H](C)C[C@H](C)C=CC=CC=C1C | 14µM* | x | x | x | -16% | x
CCOC(=O)Cc1csc(NC(=O)Cn2cnc3c2c(=O)n(C)c(=O)n3C)n1 | -9% | 6% | -11% | u | 2% | 15
O=Nc1ccc(NOC(=O)c2ccccc2)cc1 | 5% | 10µM* | u | 0% | -12% | u
O=C1ON=C(c2ccccc2)/C1=C/c1ccccc1 | u | 18% | u | u | -15% | 10
O=C(C1=C(O)C(=O)N(CCN2CCOCC2)C1c1cccc(O)c1)c1cc2ccccc2o1 (centres undefined) | u | -13% | -2% | -8% | 14% | -27
COc1ccc(OC)c(N2Cc3ccccc3C2)c1 | u | -10% | -8% | 8% | u | -1
COc1cc([N+](=O)[O-])ccc1-c1ccc(C(=O)Nc2ccc(NC(C)=O)cc2)o1 | 20µM* | -9% | u | -3% | -11% | u
CCc1ccc2[nH]c(=O)c(C(c3nnnn3CCOC)N3CCN(c4ccc(F)cc4)CC3)cc2c1 (centres undefined) | 50µM* | -6% | 7% | -3% | -28% | 63
COc1cccc2cc(C(=O)C3=C(O)C(=O)N(c4cc(C)on4)C3c3cccs3)oc12 (centres undefined) | 28µM* | 12% | -5% | -18% | u | -70*
CC(C)=CCC1=C(O)c2ccccc2C(=O)C1=O | x | x | x | -4% | 1.1µM* | x
O=C(/C=C/c1ccccc1)NC(=S)Nc1ccc(N2CCOCC2)c(Cl)c1 | 0% | 13% | 9% | -11% | -2% | -21
O=C(CN1CCOCC1)Nc1ccccc1Sc1ccccc1 | 5% | -10% | -5% | 0% | 2% | -14
COc1ccc(CCNC(=S)NC(=O)c2cccc(Cl)c2)cc1OC | 0% | 9% | 4% | -17% | -18% | 28
O=C(CSc1nnc(Nc2ccccc2F)s1)NCc1ccco1 | 50µM* | 9% | -9% | 37% | -17% | -31
COc1ccc(C(=O)[C@H]2[C@H]3C(=O)N(c4ccc(C)cc4)C(=O)[C@H]3C3C=CC=NN32)cc1 (some centres undefined) | 40µM* | -5% | -1% | 2% | u | u
CC(=O)C1=C(C)NC(SCC(=O)c2ccc(Cl)cc2)=C(C#N)C1c1ccco1 (centres undefined) | 0% | 11% | -18% | -21% | u | -33
COc1cc([N+](=O)[O-])ccc1NC(=O)Nc1ccc(C(=O)N2CCCC2)cc1 | u | -7% | -6% | 3% | x | u
CC(=O)c1ccc(OCC(=O)N2CCCCC2)cc1 | x | x | 1% | x | x | x
SMILES | Sm TGR block | RE007 growth inh | TbPYK inhibitor | FMDV antiviral | Giardia FBPA inh | HCMV antiviral
O=C(/C=C/c1ccc(Cl)cc1)c1ccc([N+](=O)[O-])o1 | u | 3% | 1% | u | x | -78*
COc1cc(C2c3cc4c(c(O)c3CC3COC(=O)C32)OCO4)cc(OC)c1OC (centres undefined) | x | 6% | -9% | -22% | 4% | -83*
CC(C)(C)c1ccc(-n2nc(C#N)c(Cl)cc2=O)cc1 | 8.9µM* | u | -6% | 13µM* | -5% | -101*
COCCn1c(C)cc2c(c1=O)C(c1ccccc1F)C(C#N)=C(N)O2 (centres undefined) | 3% | 14% | 7% | -4% | 0% | 45
CCOC(=O)C1CCCN(C(=O)c2cccc(S(=O)(=O)NCc3ccccc3)c2)C1 (centres undefined) | x | 4% | -1% | 5% | x | 9
O=C(O)c1ccc(S(=O)(=O)/N=C2\C=C(Nc3ccccc3F)C(=O)c3ccccc32)cc1 | 45µM* | u | 0% | u | u | -98*
C[C@H]1Cn2cnc(C(=O)N3CCN(c4ccccc4)CC3)c2C(=O)N1 | x | x | x | x | x | -10
COc1ccc(CNC(=O)CC(C)n2nc(C)cc2C)cc1 (centres undefined) | 4% | x | -6% | 0% | x | -1
COc1cccc(Cn2nnc(C(=O)NCc3ccc(Cl)cc3Cl)c2N)c1 | 1% | x | -13% | 3% | x | -6
CC(=O)NC12CC3CC(CC(CC(=O)O)(C3)C1)C2 | -1% | 11% | -3% | -14% | -1% | 16
Cc1ccc(-c2nc(CN3CCN(C(=O)C4CCCO4)CC3)cs2)cc1 (centres undefined) | -1% | -23% | -6% | u | x | -71*
CC(=NNC(=S)N1CCN(c2ccccn2)CC1)c1nccs1 | x | 35µM* | u | -9% | x | x
c1ccc(CC2CCN(c3nc4ccccc4n4nnnc34)CC2)cc1 | 5% | -4% | 5% | 0% | 1% | -102*
C[C@H](Cc1ccccc1)Nc1ncnc2c1ncn2[C@@H]1O[C@H](CO)[C@H](O)[C@H]1O | x | x | x | x | -5% | x
c1ccc2c(N3CCNCC3)nc(-c3ccc4c(c3)OCO4)nc2c1 | x | x | x | 13% | -6% | x
CCc1ccc(NC(=O)CSc2nc3ccccc3c(=O)n2CCCN2CCC(C)CC2)cc1 | -1% | 11% | -5% | u | -1% | -108*
O=C1CC(N2CCN(Cc3ccccc3)CC2)C(=O)N1c1ccccc1 (centres undefined) | u | -5% | 3% | 11% | 5% | 123
CCOC(=O)N[C@H](Cc1c[nH]c2ccccc12)C(=O)Nc1cccc(Cl)c1 | 1% | x | 1% | -4% | x | 19
Cc1cc(OCCCn2c(CCNC(=O)C3CCCCC3)nc3ccccc32)ccc1Cl | -5% | x | -1% | -4% | x | -73*
COC(=O)[C@H](COC(C)(C)C)NC(=O)O[C@@H]1C(=O)c2ccc(OC)cc2O[C@H]1c1ccc2c(c1)OCO2 | x | x | x | x | 0% | x
